From PubChem BioAssay (EPA / NIEHS)
Results filed as inconclusive are left out. Activity calls are given as the source filed them. The calls were made as follows, unless noted: active = hit-call score of the fitted dose curve at least 0.9, where 1 is the maximum; inactive = score below 0.9.

Key:
[1] = target: Nuclear respiratory factor 1 (Homo sapiens) (UniProt Q16656); assay: ATG_NRF1_CIS: Attagene CIS-FACTORIAL HepG2 Assay for human Nuclear Respiratory Factor 1 (NRF1) Orphan Gene (AID 2282987); details: HepG2 NRF1 cis-element reporter, Attagene multiplex; actives raise or lower the signal
How it was run: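 Endogenous NRF1-driven reporter transcription measured in transiently transfected human HepG2 liver cells. Readout: reporter mRNA by RT-PCR and capillary electrophoresis with fluorescence detection, 24 h post-dosing. Gain or loss of signal fitted relative to DMSO baseline.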

[2] = ATG_NFI_CIS: Attagene CIS-FACTORIAL HepG2 Assay for human Nuclear Factor I (NFI) (AID 2282989); details: HepG2 cis-regulatory reporter, NFI response element transcription; actives raise or lower the signal
How it was run: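 Read-out: reporter mRNA via RT-PCR plus capillary electrophoresis with fluorescence detection. Transiently transfected HepG2 (endogenous TF activity on cis promoters), 24 h compound exposure; gain or loss of signal fitted against DMSO.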

[3] = target: Myc proto-oncogene protein (Homo sapiens) (UniProt P01106); assay: ATG_Myc_CIS: Attagene CIS-FACTORIAL HepG2 Assay for human Myelocytomatosis (Myc) Proto-Oncogene Transcription Factor (AID 2282990); details: HepG2, Attagene cis-reporter transcription factor activity; actives raise or lower the signal
How it was run: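 HepG2, transient MRTU transfection (cis promoters, endogenous TFs); 24 h dosing; TriZol RNA → oligo(dT) RT → PCR → 6-FAM primer extension → HpaI cut → CE. Bidirectional fit vs DMSO.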

[4] = ATG_NF_kB_CIS: Attagene CIS-FACTORIAL HepG2 Assay for human Nuclear Factor Kappa B (NF-kB) (AID 2282991); details: HepG2 Attagene cis-factorial NF-kB reporter mRNA; actives raise or lower the signal
How it was run: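 Read-out: reporter transcript levels quantified by RT-PCR plus capillary electrophoresis of 6-FAM-labelled, HpaI-cut fragments. Transfected HepG2 cells, 24 h compound exposure, endogenous NF-kB-driven cis element; gain or loss scored versus DMSO.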

[5] = ATG_NRF2_ARE_CIS: Attagene CIS-FACTORIAL HepG2 Assay for human Nuclear Factor Erythroid 2 Related Factor 2 (NFR2) response to Antioxidant Response Elements (ARE) (AID 2282992); details: HepG2 Attagene ARE/NRF2 reporter, transcription factor activity; actives raise or lower the signal
How it was run: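 Cis-factorial assay: transfected HepG2 reporter library, 24 h dosing, mRNA readout via RT-PCR/CE; DMSO-referenced bidirectional analysis.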

[6] = ATG_Oct_MLP_CIS: Attagene CIS-FACTORIAL HepG2 Assay for human Octamer-Binding Transcription Factor (Oct) (AID 2282993); details: HepG2 Attagene cis-factorial Oct reporter, mRNA; actives raise or lower the signal
How it was run: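 Read-out: reporter mRNA via RT-PCR plus capillary electrophoresis of 6-FAM-labelled fragments. Transiently transfected HepG2, 24 h exposure, endogenous TF activity on cis elements. Gain or loss of signal fitted relative to DMSO.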

[7] = target: Cellular tumor antigen p53 (Homo sapiens) (UniProt P04637); assay: ATG_p53_CIS: Attagene CIS-FACTORIAL HepG2 Assay for human p53 Transcription Factor (AID 2282994); details: HepG2 p53 cis-element reporter, Attagene mRNA; actives raise or lower the signal
How it was run: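 Using HepG2 hepatoma cells carrying cis-acting multiplexed reporters, mRNA induction is detected after a 24 h exposure. Gain- and loss-of-signal responses are fitted relative to DMSO-treated cells.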

[8] = BSK_3C_TissueFactor: BioMAP Diversity Plus: 3C Assay for Tissue Factor Biomarker Activity (AID 2282997); details: BioMAP 3C HUVEC, tissue factor biomarker readout; actives raise or lower the signal
How it was run: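 HUVEC were treated 24 h, then surface tissue factor measured by ELISA and fitted bidirectionally against DMSO. Parallel SRB total-protein staining assessed overt cytotoxicity at the same time point.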

[9] = BSK_3C_uPAR: BioMAP Diversity Plus: 3C Assay for Urokinase-type plasminogen activator receptor (uPAR) Biomarker Activity (AID 2282998); details: BioMAP 3C HUVEC, uPAR biomarker ELISA; actives raise or lower the signal
How it was run: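 HUVEC primary cells; 24 h post-dose; uPAR by ELISA; gain or loss of signal fitted bidirectionally vs DMSO baseline.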

[10] = BSK_3C_VCAM1: BioMAP Diversity Plus: 3C Assay for Vascular cell adhesion molecule 1 (VCAM1) Biomarker Activity (AID 2282999); details: BioMAP 3C HUVEC, VCAM1 ELISA, cytokine-stimulated; actives raise or lower the signal
How it was run: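 Endothelial cells from human umbilical vein are treated with test chemical. At 24 h, VCAM-1 is measured by ELISA, and responses in either direction are fitted relative to DMSO.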

[11] = BSK_4H_Eotaxin3: BioMAP Diversity Plus: 4H Assay for Eotaxin 3 Biomarker Activity (AID 2283000); details: primary human endothelial cells (HUVEC); actives raise or lower the signal
How it was run: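 Eotaxin-3 (CCL26) levels were measured by ELISA in HUVEC primary cultures 24 h post-dosing. Gain or loss of signal was fitted in both directions, with DMSO serving as baseline and negative control.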

[12] = target: human Peroxisome Proliferator-activated Receptor alpha (PPARa), PPARA (gene 5465) (UniProt Q07869); assay: ATG_PPARa_TRANS: Attagene TRANS-FACTORIAL HepG2 Assay for human Peroxisome Proliferator-activated Receptor alpha (PPARa) (AID 2283001; active = hit-call score of the fitted dose curve at least 0.9, where 1 is the maximum;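 as to AC50: potency for gain of reporter signal over DMSO so agonist or activator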)
How it was run: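 Read-out is fluorescence of reporter cDNA fragments resolved by capillary electrophoresis after RT-PCR. Human HepG2 liver cells carried transfected PPARa-Gal4 chimera and GAL4-UAS reporter units, treated 24 h; activity scored as increase over DMSO.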

[13] = target: human Peroxisome Proliferator-activated Receptor delta (PPARd), PPARD (gene 5467) (UniProt Q03181); assay: ATG_PPARd_TRANS: Attagene TRANS-FACTORIAL HepG2 Assay for human Peroxisome Proliferator-activated Receptor delta (PPARd) (AID 2283002; active = hit-call score of the fitted dose curve at least 0.9, where 1 is the maximum)
How it was run: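 Transient HepG2 transfection (multiple GAL4-UAS RTUs, chimeric receptor-Gal4); 24 h dosing; total RNA → oligo(dT) RT → PCR → 6-FAM primer extension → HpaI cut → CE. Positive direction vs DMSO.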

[14] = read-out: Intercellular Adhesion Molecule 1 (ICAM1), ICAM1 (gene 3383); assay: BSK_3C_ICAM1: BioMAP Diversity Plus: 3C Assay for Intercellular Adhesion Molecule 1 (ICAM1) Biomarker Activity (AID 2283003); details: primary human endothelial cells (HUVEC); actives raise or lower the signal
How it was run: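 HUVEC primary cells stimulated under 3C conditions; ICAM1 measured by ELISA 24 h after compound dosing. Curves fitted bidirectionally against the DMSO baseline. Overt cytotoxicity checked by SRB staining of parallel cultures.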

[15] = target: human Retinoic Acid Receptor beta (RARb), RARB (gene 5915) (UniProt P10826); assay: ATG_RARb_TRANS: Attagene TRANS-FACTORIAL HepG2 Assay for human Retinoic Acid Receptor beta (AID 2283004; active = hit-call score of the fitted dose curve at least 0.9, where 1 is the maximum)
How it was run: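 HepG2 cells were transiently transfected with GAL4-UAS reporter units that report activity of exogenous chimeric NR-Gal4 proteins, then exposed to compound for 24 h. Reporter mRNA was quantified by RT-PCR with capillary electrophoresis fluorescence, as gain of signal over DMSO.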

[16] = target: Retinoic acid receptor alpha (Homo sapiens) (UniProt P10276); assay: ATG_RARa_TRANS: Attagene TRANS-FACTORIAL HepG2 Assay for human Retinoic Acid Receptor alpha (RARa) (AID 2283005; active = hit-call score of the fitted dose curve at least 0.9, where 1 is the maximum)
How it was run: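 Reporter transcripts, measured by RT-PCR with fluorescent labeling and capillary electrophoresis after 24 h dosing, reflect activity of an exogenous human RARa–GAL4 fusion in transiently transfected HepG2. Fitted for increase relative to DMSO.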

[17] = BSK_3C_Proliferation: Cell Proliferation Assessment in the BioMAP Diversity Plus: 3C Assay (AID 2283006); details: primary human endothelial cells (HUVEC);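 as to AC50: potency may reflect either rise or fall in cell number versus DMSO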
How it was run: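 Subconfluent HUVEC (3C system) cultured with chemical; relative cell number read at 48 h by sulforhodamine B total-protein staining (0.1% SRB after 10% TCA fixation, 560 nm). Bidirectional fit relative to DMSO.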

[18] = target: Peroxisome proliferator-activated receptor gamma (Homo sapiens) (UniProt P37231); assay: ATG_PPARg_TRANS: Attagene TRANS-FACTORIAL HepG2 Assay for human Peroxisome Proliferator-activated Receptor-gamma (PPARg) (AID 2283007; active = hit-call score of the fitted dose curve at least 0.9, where 1 is the maximum)
How it was run: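 Read-out: reporter mRNA induction, detected by fluorescence after RT-PCR and capillary electrophoresis. Transiently transfected human HepG2 liver cells carrying a chimeric NR-Gal4 construct were dosed for 24 h; activity was fitted upward relative to DMSO.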

[19] = target: Nuclear receptor subfamily 1 group I member 2 (Homo sapiens) (UniProt O75469); assay: ATG_PXR_TRANS: Attagene TRANS-FACTORIAL HepG2 Assay for human Pregnane X Receptor (PXR) (AID 2283008; active = hit-call score of the fitted dose curve at least 0.9, where 1 is the maximum)
How it was run: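 Fluorescence intensity of FAM-labelled, HpaI-digested reporter amplicons, separated by capillary electrophoresis, quantifies induction. HepG2 cells with PXR-Gal4 trans-reporter system were exposed 24 h; DMSO defines baseline.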

[20] = target: human Retinoic Acid Receptor gamma (RARg), RARG (gene 5916) (UniProt P13631); assay: ATG_RARg_TRANS: Attagene TRANS-FACTORIAL HepG2 Assay for human Retinoic Acid Receptor gamma (RARg) (AID 2283009; active = hit-call score of the fitted dose curve at least 0.9, where 1 is the maximum)
How it was run: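 HepG2 transiently transfected with GAL4-UAS reporter units and chimeric NR-Gal4 constructs; 24 h compound exposure. Reporter mRNA quantified by RT-PCR, FAM labeling, HpaI digestion and capillary electrophoresis; gain-of-signal versus DMSO.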

Measured: AC50

Sequence of Myc proto-oncogene protein (Homo sapiens) (P01106 whole entry, looked up): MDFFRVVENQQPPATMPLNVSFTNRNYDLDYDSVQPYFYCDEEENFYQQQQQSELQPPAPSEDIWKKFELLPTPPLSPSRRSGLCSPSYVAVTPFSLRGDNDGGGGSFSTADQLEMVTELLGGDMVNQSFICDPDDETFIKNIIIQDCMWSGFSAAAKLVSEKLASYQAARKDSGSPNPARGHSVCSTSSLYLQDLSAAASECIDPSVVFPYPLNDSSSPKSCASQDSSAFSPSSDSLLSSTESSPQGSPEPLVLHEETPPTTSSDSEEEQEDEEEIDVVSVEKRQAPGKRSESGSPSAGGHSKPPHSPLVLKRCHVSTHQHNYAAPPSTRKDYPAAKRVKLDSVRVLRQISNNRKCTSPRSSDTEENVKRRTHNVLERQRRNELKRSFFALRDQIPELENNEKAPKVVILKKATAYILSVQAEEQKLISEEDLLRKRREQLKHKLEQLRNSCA
Sequence of Nuclear respiratory factor 1 (Homo sapiens) (Q16656 whole entry, looked up): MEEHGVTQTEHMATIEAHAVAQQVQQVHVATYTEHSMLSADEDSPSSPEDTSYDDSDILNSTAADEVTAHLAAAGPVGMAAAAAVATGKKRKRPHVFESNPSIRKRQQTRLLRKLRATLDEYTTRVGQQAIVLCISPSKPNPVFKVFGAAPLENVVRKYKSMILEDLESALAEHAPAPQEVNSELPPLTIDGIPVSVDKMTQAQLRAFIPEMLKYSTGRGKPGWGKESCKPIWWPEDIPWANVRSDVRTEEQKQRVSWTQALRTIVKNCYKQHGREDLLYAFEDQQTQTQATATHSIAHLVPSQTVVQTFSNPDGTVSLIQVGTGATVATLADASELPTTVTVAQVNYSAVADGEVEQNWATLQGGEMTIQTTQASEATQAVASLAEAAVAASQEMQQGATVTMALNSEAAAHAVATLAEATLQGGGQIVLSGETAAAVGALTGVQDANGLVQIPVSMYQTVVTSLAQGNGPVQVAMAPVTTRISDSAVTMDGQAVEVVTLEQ
Sequence of human Peroxisome Proliferator-activated Receptor delta (PPARd), PPARD (gene 5467) (Q03181 whole entry, looked up, the tested form may be a part): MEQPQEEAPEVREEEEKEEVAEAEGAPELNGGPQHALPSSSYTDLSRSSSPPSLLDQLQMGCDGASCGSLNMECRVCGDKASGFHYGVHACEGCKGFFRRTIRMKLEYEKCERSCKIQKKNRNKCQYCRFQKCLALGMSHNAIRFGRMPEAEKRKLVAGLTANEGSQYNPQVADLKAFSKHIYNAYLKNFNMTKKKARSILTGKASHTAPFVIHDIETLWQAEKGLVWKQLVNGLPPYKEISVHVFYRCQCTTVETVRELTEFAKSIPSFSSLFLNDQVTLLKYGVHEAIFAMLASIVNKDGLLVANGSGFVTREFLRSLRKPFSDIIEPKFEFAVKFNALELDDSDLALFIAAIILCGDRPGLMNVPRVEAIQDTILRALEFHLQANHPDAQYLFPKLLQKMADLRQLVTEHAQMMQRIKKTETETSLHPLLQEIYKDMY
Sequence of Retinoic acid receptor alpha (Homo sapiens) (P10276 whole entry, looked up, the tested form may be a part): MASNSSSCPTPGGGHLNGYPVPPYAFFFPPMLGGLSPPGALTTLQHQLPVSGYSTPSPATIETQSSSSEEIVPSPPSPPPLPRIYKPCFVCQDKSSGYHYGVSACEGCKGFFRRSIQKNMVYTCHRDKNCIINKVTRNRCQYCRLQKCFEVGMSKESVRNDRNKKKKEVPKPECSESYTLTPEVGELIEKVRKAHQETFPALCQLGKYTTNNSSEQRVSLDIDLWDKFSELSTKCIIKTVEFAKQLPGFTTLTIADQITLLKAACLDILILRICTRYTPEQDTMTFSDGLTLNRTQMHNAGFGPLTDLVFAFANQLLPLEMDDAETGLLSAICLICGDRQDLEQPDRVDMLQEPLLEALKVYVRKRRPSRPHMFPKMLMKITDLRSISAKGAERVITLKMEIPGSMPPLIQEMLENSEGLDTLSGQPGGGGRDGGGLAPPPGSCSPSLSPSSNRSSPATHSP
Sequence of human Retinoic Acid Receptor beta (RARb), RARB (gene 5915) (P10826 whole entry, looked up, the tested form may be a part): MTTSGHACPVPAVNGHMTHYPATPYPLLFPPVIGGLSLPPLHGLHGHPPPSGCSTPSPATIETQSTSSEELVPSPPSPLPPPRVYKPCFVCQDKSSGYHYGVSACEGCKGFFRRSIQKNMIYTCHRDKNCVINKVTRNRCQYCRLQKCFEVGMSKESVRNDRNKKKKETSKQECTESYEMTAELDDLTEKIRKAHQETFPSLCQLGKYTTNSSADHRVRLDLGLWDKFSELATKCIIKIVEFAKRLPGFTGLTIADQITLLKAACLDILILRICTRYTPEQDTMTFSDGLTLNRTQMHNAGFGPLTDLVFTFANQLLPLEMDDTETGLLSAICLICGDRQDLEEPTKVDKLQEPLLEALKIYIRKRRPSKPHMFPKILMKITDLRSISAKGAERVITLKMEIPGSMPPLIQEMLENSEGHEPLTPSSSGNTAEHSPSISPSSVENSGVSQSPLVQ
Sequence of Peroxisome proliferator-activated receptor gamma (Homo sapiens) (P37231 whole entry, looked up, the tested form may be a part): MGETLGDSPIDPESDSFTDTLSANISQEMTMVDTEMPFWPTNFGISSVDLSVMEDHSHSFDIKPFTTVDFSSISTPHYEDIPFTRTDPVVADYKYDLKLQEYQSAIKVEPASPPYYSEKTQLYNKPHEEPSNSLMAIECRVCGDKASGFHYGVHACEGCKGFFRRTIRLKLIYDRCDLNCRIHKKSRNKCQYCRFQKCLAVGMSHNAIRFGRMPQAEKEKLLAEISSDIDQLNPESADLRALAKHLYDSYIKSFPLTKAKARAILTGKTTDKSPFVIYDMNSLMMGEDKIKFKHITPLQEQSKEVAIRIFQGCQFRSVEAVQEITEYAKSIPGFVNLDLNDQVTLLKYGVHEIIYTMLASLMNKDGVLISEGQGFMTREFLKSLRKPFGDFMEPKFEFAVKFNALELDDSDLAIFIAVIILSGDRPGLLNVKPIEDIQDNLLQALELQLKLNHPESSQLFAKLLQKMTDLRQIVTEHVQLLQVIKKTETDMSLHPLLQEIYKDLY
Sequence of Nuclear receptor subfamily 1 group I member 2 (Homo sapiens) (O75469 whole entry, looked up, the tested form may be a part): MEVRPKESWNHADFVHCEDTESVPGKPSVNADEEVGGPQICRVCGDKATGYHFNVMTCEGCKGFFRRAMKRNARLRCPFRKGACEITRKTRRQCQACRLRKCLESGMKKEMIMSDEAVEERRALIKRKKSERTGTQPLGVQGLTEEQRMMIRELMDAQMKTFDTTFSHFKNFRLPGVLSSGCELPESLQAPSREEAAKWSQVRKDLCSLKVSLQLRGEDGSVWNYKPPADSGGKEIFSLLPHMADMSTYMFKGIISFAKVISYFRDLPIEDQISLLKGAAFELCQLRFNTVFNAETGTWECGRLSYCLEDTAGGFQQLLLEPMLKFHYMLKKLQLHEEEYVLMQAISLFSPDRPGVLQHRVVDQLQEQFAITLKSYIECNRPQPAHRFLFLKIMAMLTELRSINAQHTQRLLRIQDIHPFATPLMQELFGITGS
Sequence of human Peroxisome Proliferator-activated Receptor alpha (PPARa), PPARA (gene 5465) (Q07869 whole entry, looked up, the tested form may be a part): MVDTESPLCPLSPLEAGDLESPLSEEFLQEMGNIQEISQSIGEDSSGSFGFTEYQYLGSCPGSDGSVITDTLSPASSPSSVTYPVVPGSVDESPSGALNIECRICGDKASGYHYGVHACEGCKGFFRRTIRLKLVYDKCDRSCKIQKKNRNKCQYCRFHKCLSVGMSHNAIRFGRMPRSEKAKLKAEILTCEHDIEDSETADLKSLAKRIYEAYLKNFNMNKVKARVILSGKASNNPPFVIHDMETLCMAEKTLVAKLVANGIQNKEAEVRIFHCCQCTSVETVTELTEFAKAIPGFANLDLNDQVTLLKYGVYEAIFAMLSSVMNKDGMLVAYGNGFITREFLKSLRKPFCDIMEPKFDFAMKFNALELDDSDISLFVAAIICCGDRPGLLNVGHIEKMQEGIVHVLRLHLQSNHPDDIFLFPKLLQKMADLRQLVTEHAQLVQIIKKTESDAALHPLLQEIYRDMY
Sequence of Cellular tumor antigen p53 (Homo sapiens) (P04637 whole entry, looked up): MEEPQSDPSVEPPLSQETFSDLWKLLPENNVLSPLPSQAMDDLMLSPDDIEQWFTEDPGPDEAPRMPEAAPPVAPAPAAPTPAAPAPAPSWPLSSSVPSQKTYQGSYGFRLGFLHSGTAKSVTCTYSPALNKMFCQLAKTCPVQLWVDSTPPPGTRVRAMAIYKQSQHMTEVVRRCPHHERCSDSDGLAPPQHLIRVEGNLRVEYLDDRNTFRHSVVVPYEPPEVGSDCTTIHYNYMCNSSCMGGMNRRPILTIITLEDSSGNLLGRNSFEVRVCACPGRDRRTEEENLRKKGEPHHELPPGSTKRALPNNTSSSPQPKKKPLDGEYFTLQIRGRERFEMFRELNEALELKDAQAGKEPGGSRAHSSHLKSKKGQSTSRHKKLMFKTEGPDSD
Sequence of human Retinoic Acid Receptor gamma (RARg), RARG (gene 5916) (P13631 whole entry, looked up, the tested form may be a part): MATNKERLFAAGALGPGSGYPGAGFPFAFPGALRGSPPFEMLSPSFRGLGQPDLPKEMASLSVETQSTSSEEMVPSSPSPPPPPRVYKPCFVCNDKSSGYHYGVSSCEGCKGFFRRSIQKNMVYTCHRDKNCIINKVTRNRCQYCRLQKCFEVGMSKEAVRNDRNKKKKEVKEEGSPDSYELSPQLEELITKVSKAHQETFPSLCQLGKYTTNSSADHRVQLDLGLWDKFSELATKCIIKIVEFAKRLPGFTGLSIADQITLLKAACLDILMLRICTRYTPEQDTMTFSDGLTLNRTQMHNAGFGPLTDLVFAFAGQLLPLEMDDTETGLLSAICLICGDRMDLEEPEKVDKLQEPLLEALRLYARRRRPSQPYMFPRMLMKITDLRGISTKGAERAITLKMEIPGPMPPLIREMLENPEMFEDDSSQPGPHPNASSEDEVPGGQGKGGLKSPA

CCCCC(CC)COC(=O)CC(C(=O)OCC(CC)CCCC)S(=O)(=O)O (stereo not given)
active: [5] 11.1 µM | [8] 31.8 µM | [9] 31.1 µM | [10] 38.9 µM | [11] 36.5 µM | [14] 31.5 µM | [17] 30.6 µM | [18] 7.56 µM | [19] 0.678 µM
inactive: [1] | [2] | [3] | [4] | [6] | [7] | [12] | [13] | [15] | [16] | [20]

Nc1ccc(S(=O)(=O)c2ccc(N)cc2)cc1
inactive: [1] | [2] | [3] | [4] | [5] | [6] | [7] | [8] | [9] | [10] | [11] | [13] | [14] | [17] | [18] | [19]

Cc1oc(-c2ccccc2)nc1CCOc1cccc2c1ccn2CCC(=O)O
inactive: [1] | [2] | [3] | [4] | [6] | [7] | [8] | [9] | [10] | [11] | [14] | [15] | [16] | [17] | [20]
active: [5] 31.4 µM | [12] 3.95 µM | [13] 4.28 µM | [18] 0.0142 µM | [19] 10.9 µM

CC(=O)Oc1ccccc1C(=O)O
inactive: [1] | [2] | [3] | [4] | [7] | [8] | [9] | [10] | [11] | [12] | [14] | [15] | [16] | [17] | [19] | [20]
active: [5] 68 µM | [6] 177 µM | [18] 61.7 µM

Oc1ccc2ccccc2c1N=Nc1ccccc1
inactive: [1] | [2] | [3] | [4] | [6] | [7] | [9] | [10] | [12] | [14] | [15] | [16] | [17] | [19] | [20]
active: [5] 1.42 µM | [8] 6 µM | [11] 1.7 µM | [18] 3.87 µM

Clc1cc(Cl)c(Cl)cc1Cl
inactive: [1] | [2] | [3] | [4] | [5] | [6] | [7] | [9] | [10] | [11] | [12] | [13] | [14] | [17] | [19] | [20]
active: [8] 6.33 µM

CCOC(=O)CCC(=O)OCC
inactive: [1] | [2] | [3] | [5] | [6] | [7] | [8] | [9] | [10] | [11] | [14] | [15] | [17] | [20]
